ELG1 genotox – induces genotoxicity in HEK293T cells with luciferase-tagged ELG1; HEK293T ELG1-luciferase reporter, luminescence, 16 h; Potency, µM (series often up to 46 µM), for inactives: at the top dose activity change, positive = activation, actives largely listed as activators; 330,000 compounds, 1.3% hits; AID 504466; further: % of control where 0% means no effect; nearly all actives have a fitted effect of over 60% in size
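Genotoxicity was scored as increased ELG1-luciferase reporter signal, measured by ONE-Glo luminescence (30 min, room temperature). Compound or vehicle exposure of the HEK293T reporter cells lasted 16 hr at 37°C.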
ELG1 DNA repair – inhibitors of ELG1-dependent DNA repair in HEK293T cells; AID 504467; 330,000 compounds, 2.3% hits; Potency, µM (top dose mostly 46.1 µM), inactives show at the highest dose activity change, negative = inhibition, actives largely listed as inhibitors; HEK293T ELG1-luciferase reporter, luminescence, 16 h; DNA damage induced by 5-fluorouridine; further: on the % scale 0 is the no-effect control and ±100 the full control effect; nearly all actives have a fitted effect of over 55% in size
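Quantitative HTS, concentration-response format. 2,000 cells/well co-treated with 5-fluorouridine and compound, 16 hr in 5% CO2 at 37 °C; ONE-Glo luminescence read after 30 min.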
SMN2 splice enh – enhancers of SMN2 splice variant expression; 210,000 compounds, 2.8% hits; HEK293 SMN2-luciferase splicing reporter, luminescence, 30-36 h; Potency, µM (doses to about 46.1 µM), without a hit: at the highest dose activity change, positive = activation, usual class: activators; AID 1458; further: % of control where 0% means no effect; nearly all actives have a fitted effect of over 55% in size
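qHTS luciferase splicing reporter: luminescence rises when SMN2 exon 7 is included in transfected HEK293 cells. Compound exposure lasted 30-36 h at 37C, with 4.5 mM final sodium butyrate as control, followed by a ONE-Glo read.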
NPC1 prom act – activators of NPC1 promoter; Huh7 NPC1 promoter luciferase reporter, 24 h; Potency, µM (highest dose often 9.22 µM), inactives show at the top dose activation, usual class: activators; 320,000 compounds, 2.4% hits; AID 485313; further: % of control where 0% means no effect; nearly all actives have a fitted effect of over 60% in size
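Compounds in DMSO were transferred onto Huh7 NPC1-luciferase reporter cells pre-incubated 2 h; after 24 h at 37 °C, Amplite reagent was dispensed and luminescence recorded 10 min later.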
Rab9 promoter act – activators of Rab9 promoter | Huh7 Rab9 promoter-luciferase reporter, luminescence, 24 h | Potency, µM (highest dose often 9.22 µM), for inactives: top-dose activation, negative = inhibition, actives largely listed as activators | 320,000 compounds, 2.8% hits | AID 485297; further: % of control where 0% means no effect; nearly all actives have a fitted effect of over 60% in size
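Promoter activation is measured as luciferase luminescence in Huh7 cells stably transfected with a Rab9 promoter–luciferase construct, following 24 h compound exposure at 37 °C and 10 min reagent incubation at ambient temperature.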
FLuc modulator – inhibits or activates purified firefly luciferase, miR-21 counter-screen. Potency, µM (titrated, usually from 57.5 µM), for the others: at the top dose activity change, negative = inhibition, most hits filed as inhibitors. purified FLuc, Km substrates, luminescence inhibition. AID 588342. 360,000 compounds, 6.9% hits;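 further: plate controls were vehicle for no effect and reference inhibitor for full effect; nearly all actives have a fitted effect of over 55% in size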
Target sequence (P08659 whole entry, looked up): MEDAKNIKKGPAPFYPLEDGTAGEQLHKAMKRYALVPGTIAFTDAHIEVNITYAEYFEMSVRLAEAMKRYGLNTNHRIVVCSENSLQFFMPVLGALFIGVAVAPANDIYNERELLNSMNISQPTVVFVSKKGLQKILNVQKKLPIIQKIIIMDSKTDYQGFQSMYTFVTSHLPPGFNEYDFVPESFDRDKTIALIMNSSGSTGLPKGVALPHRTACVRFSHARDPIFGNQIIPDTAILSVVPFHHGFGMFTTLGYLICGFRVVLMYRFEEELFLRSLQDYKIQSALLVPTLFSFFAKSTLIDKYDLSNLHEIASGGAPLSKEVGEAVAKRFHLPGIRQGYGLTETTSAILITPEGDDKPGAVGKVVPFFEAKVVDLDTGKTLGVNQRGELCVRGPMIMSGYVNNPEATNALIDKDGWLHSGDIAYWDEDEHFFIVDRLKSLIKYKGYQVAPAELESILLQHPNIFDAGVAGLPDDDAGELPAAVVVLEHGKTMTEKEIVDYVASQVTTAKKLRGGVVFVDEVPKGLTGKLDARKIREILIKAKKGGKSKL
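Purified P. pyralis luciferase (10nM final) with 10uM D-luciferin and 10uM ATP (Km levels) in 50mM Tris acetate pH 7.5, 10mM Mg acetate, 0.01% Tween-20, 0.05% BSA; qHTS 6-point titration, ~60 µM downward; luminescence read.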
* marks the source's active call; other numbers are inactive results; u = inconclusive; x = no result shown; [ ] = dose if it differs, or a comment. Compounds with a hit are over-represented: about 9.3% of the library has one in this group of screens. The call rests on the fitted dose curve; in most records, active means well fitted curve in the direction sought with a large enough effect; inconclusive means small, poorly fitted or top-dose-only effect, or another doubt; inactive means no such curve, though single readings can be large; an effect the other way counts as inactive or inconclusive. Potency means the concentration at half of the fitted maximal effect.

SMILES	ELG1 genotox	ELG1 DNA repair	SMN2 splice enh	NPC1 prom act	Rab9 promoter act	FLuc modulator
O=C(COc1ccc2c(c1)CCC2)N1CCc2ccccc21	12µM*	u	u	2.8µM*	1.1µM*	5.4µM*
O=C1OC(c2ccccc2)=C/C1=C/N1CCCCC1	u	u	u	2.5µM*	2.5µM*	6µM*
Cc1c(O)ccc(-c2n[nH]c(C(=O)O)c2-c2nc3ccccc3s2)c1O	13%	u	x	0%	16%	17µM*
CSc1nc2ccc(Br)cc2[nH]1	-5%	-4%	-28%	-3%	0%	-6%
O=C(c1cccs1)c1ccc(-c2cccs2)s1	u	u	u	u	0.5µM*	0.3µM*
COc1ccc2cc3c(N)nn(C(=O)C4CCC(C(C)(C)C)CC4)c3nc2c1 (stereo unspecified)	-9%	1.8µM*	-37%	11%	-2%	6%
Cc1ccccc1Cn1nnc(C(=O)Nc2ccc3c(c2)OCCO3)c1N	18%	u	x	2.8µM*	1.8µM*	3µM*
CC1Sc2ccc(S(=O)(=O)N3CCC(C(=O)Nc4ccc(Cl)cc4)CC3)cc2NC1=O (stereo unspecified)	-12%	4.6µM*	x	-31%	-35%	0%
O=C(N/N=C/c1cc(Br)cs1)c1ccccc1[N+](=O)[O-]	-5%	u	-8%	-9%	-16%	1%
COc1ccc(CNC(=O)c2ccc3c(c2)CCN3S(=O)(=O)c2ccc(Cl)cc2)cc1	x	x	-47%	x	x	-3%
COc1ccc(N2CCN(C3CCCN(Cc4cccc(OC)c4)C3)CC2)cc1 (stereo unspecified)	0%	-16%	x	8%	-4%	4%
O=C(Nc1cccc(C(=O)O)c1)/C(=C\c1ccc2c(c1)OCO2)NC(=O)c1ccc(Br)o1	10%	u	u	u	u	21µM*
CCc1ccc(NC(=O)CS(=O)CC(=O)Nc2ccc(-n3cnnn3)c(C)c2)cc1 (stereo unspecified)	-4%	-6%	x	-4%	3%	u
C=CCNC(=S)N/N=C(\C)c1ccccn1	u	0.18µM*	-69%	-6%	-16%	-9%
O=C(Nc1nc2c(s1)CN(Cc1ccccc1)CC2)C1CCCC1	4%	u	20%	15%	u	-19%
O=C(Nc1ncc(Cc2ccccc2)s1)c1cccs1	u	u	4.5µM*	1.3µM*	0.5µM*	1.1µM*
Nc1c(C(=O)Nc2ccccc2F)sc2nc(-c3ccco3)ccc12	u	u	-19%	u	u	u
CCOC(=O)C1(Cc2cccc(Cl)c2)CCCN(C(=O)c2cc(C)[nH]n2)C1 (stereo unspecified)	-7%	0%	x	-1%	-1%	4%
COc1ccc(CCCc2nnc(SCC(=O)Nc3cc(C)c(C)cc3Br)o2)cc1	-7%	u	2%	-2%	-4%	-2%
Cc1cccc(N(C)C(=O)CCS(=O)(=O)c2ccc3c(c2)n(C)c(=O)c(=O)n3C)c1	x	x	-3%	x	x	-1%
O=C(/C=C/c1ccccc1)c1ccc(NC2=NCCCS2)cc1	u	u	20%	u	u	4.3µM*
Cc1cc(C(=O)CSc2nnc(-c3ccco3)o2)c(C)n1Cc1ccco1	u	24%	-21%	0%	7%	u
Cc1ccc(Nc2nc(CSc3nnc(-c4cccs4)o3)cs2)cc1	u	6%	-17%	21%	19%	6.7µM*
O=c1oc(-c2cccs2)nc2sc3c(c12)CCC3	-1%	-5%	u	18%	-1%	u
Cc1cccc(NC(=O)c2nc[nH]c2C(=O)NCCCCCCNC(=O)c2[nH]cnc2C(=O)Nc2cccc(C)c2)c1	-6%	9.2µM*	x	1%	-4%	-2%
SMILES	ELG1 genotox	ELG1 DNA repair	SMN2 splice enh	NPC1 prom act	Rab9 promoter act	FLuc modulator
CCOC(=O)c1cc(-c2ccc(OC)cc2)nn1Cc1ccccc1	x	x	20%	x	x	7.6µM*
Nc1nc(Nc2ccc(Cl)cc2)nc2ccccc12	u	u	x	0.63µM*	0.5µM*	0.43µM*
Cc1cc(/C(N)=N/OC(=O)Nc2ccc(Cl)cc2)no1	u	u	x	10%	u	19µM*
Cc1cc(C(=O)CN2C(=O)NC3(CCCc4ccccc43)C2=O)c(C)n1Cc1cccs1 (stereo unspecified)	11%	-22%	10%	12%	2%	6µM*
CC(=C/c1ccccc1)/C=N/NC(=O)c1nnn(-c2nonc2N)c1CN1CCC(C)CC1	-5%	u	x	-1%	-5%	0%
Cc1cc(CN(C)C(=O)c2cc(COc3ccc(C)c(C)c3)on2)on1	16µM*	u	x	2.5µM*	1.4µM*	12µM*
Cc1nc(C)c(C(=O)C2=C(O)C(=O)N(CCN(C)C)C2c2ccco2)s1 (stereo unspecified)	0%	3%	x	1%	0%	0%
O=C(Nc1ccc(N2CCN(C(=O)c3ccccc3)CC2)cc1)c1ccc2c(c1)OCO2	-11%	u	-61%	-3%	5%	-13%
N#Cc1ccsc1NC(=O)COC(=O)c1cc(Br)ccc1O	15%	u	x	16%	u	9.5µM*
O=C(CCn1cnnn1)N1CCCC(Nc2ccc(F)cc2)C1 (stereo unspecified)	4%	13%	x	-4%	3%	-2%
CCOC(=O)C1(Cc2cccc(OC)c2)CCN(Cc2ccccc2OC)CC1	-16%	u	x	-5%	-8%	0%
COc1ccc(Nc2nc3ccccc3nc2NS(=O)(=O)c2ccc(C)cc2)c(OC)c1	x	x	-3%	x	x	u
O=c1oc(-c2ccc([N+](=O)[O-])cc2)nc2ccccc12	11%	24%	1%	11%	13%	-10%
C/C(=N/NS(=O)(=O)c1cccc([N+](=O)[O-])c1)c1c[nH]c2ccccc12	8%	4%	x	-3%	7%	-1%

Screens from PubChem.
